Most compounds without a hit are left out; they make up all but 4% or so of the library.
TWEAK-Fn14 inh = inhibitors of TWEAK-Fn14 signaling, primary screen, luciferase reporter cells, uHTS | TWEAK-stimulated Fn14 reporter cells, luciferase luminescence, 8 h | inhibition, % at 10 µM | 360,000 compounds, 2% hits | AID 1159606, 2016; in the data active means inhibition above about 50%
CF NFkB block = inhibitors of PAF-induced NF-kB signaling, primary screen, cell-based, GFP fluorescence, uHTS. KKLEB NF-kB-GFP reporter, GFP fluorescence overnight. inhibition, % at 5 µM. 360,000 compounds, 0.86% hits. AID 588850, 2011;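 active means at least 50% inhibition at 5 µM, scaled per plate between neutral and stimulator controls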;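 further: PAF is a Pseudomonas aeruginosa culture filtrate used as stimulus; plate controls were PAF-stimulated DMSO wells for no effect and unstimulated DMSO wells for full effect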
TROY signal inh = inhibitors of TROY-driven NF-kB signaling, primary screen, Q293 LMP1-TROYcd cells, NF-kB luciferase, uHTS; 360,000 compounds, 0.98% hits; inhibition, % at 10 µM; Q293 LMP1-TROYcd NF-kB luciferase reporter, 4 h; AID 1347056, 2019;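 active means compounds whose plate-normalised and pattern-corrected inhibition of the luciferase reporter signal at the single screening dose is 50% or more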
KKLEB tox = cytotoxicity in KKLEB CF airway cells, primary screen, cytotoxicity control for CF NF-kB inhibitor project, cell-based, uHTS, fluorescence assay plates; KKLEB CF airway cells viability, ATPlite luminescence, overnight; hits give low values; cells stimulated with P. aeruginosa culture filtrate; activity change (cytotoxicity), % at 5 µM; 360,000 compounds, 0.36% hits; AID 602141, 2011;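 active means corrected activity change at or below -50% at 5 µM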
Peg3 prom inh-1 = Peg3 promoter-driven luciferase inhibitors, primary screen, cell-based, HeLa, luciferase luminescence | 360,000 compounds, 1.7% hits | HeLa PEG-Prom luciferase reporter, overnight | inhibition, % at 20 µM;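 active means inhibition of at least 50% at 20 µM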
HIF-2a inh = HIF-2a reporter inhibitors, primary screen, luminescence, 786-0 RCC cells; inhibition, % at 18.8 µM; 360,000 compounds, 0.72% hits; 786-0 RCC cells HIF-2a reporter, luciferase luminescence, overnight; AID 624352, 2012;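 active means inhibition of the luminescence signal of 40% or more relative to plate controls, in a single-dose primary screen at 18.75 µM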
Peg3 prom inh-2 = Peg3 promoter reporter inhibitors, retest, confirmation, cell-based, HeLa, luciferase reporter, single concentration. shares compounds with Peg3 prom inh-1. HeLa PEG-Prom luciferase reporter, luminescence, overnight. inhibition, % at 20 µM. 1,300 compounds, 84% hits. AID 602417, 2012;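 active means at 20 µM dose, 40% or more inhibition averaged across four replicates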
* marks the source's active call; other numbers are inactive results; x = not tested or not shown.

SMILES | TWEAK-Fn14 inh | CF NFkB block | TROY signal inh | KKLEB tox | Peg3 prom inh-1 | HIF-2a inh | Peg3 prom inh-2
c1cc2c3c(cccc3c1)NC1(CCC3(CC1)Nc1cccc4cccc(c14)N3)N2 | 27 | -28 | 2 | 0 | 76* | -15 | 75*
O=C(OCc1nnc(-c2ccc(Cl)cc2)o1)c1ccc(O)cc1 | -14 | 4 | 0 | 2 | -64 | -97 | x
CC(C)CC(N)c1csc(Nc2ccc(C(=O)c3ccccc3)cc2)n1 (centres undefined) | -9 | 39 | 15 | -22 | 53* | 2 | 94*
Cc1cccc(NC(=O)CNC(=O)Cc2ccc(S(=O)(=O)N3CCOCC3)s2)c1C | -10 | -3 | -14 | 14 | 6 | 16 | x
O=C(Nc1ccc(-c2cn3ccsc3n2)cc1)c1ccc(F)c(S(=O)(=O)N2CCOCC2)c1 | 59* | -40 | 40 | 25 | 80* | -78 | 96*
CCN(CC)CCNC(=O)c1ccc(NC(=O)c2cccc(S(=O)(=O)N(C)C3CCCCC3)c2)cc1 | 0 | 11 | 8 | -19 | 83* | 24 | 89*
COc1ccc(-c2cc(C(=O)N(C)Cc3ccccc3F)c3ccccc3n2)cc1OC | 21 | 19 | 9 | -20 | 61* | 3 | 60*
COc1cccc(CNC(=O)CCl)c1 | -2 | -16 | -4 | -2 | -3 | 11 | x
COC(=O)c1ccc(OCC2c3cc(OC)c(OC)cc3CCN2C(=O)c2ccco2)cc1 (centres undefined) | 6 | 14 | 24 | -23 | 60* | 0 | 45*
COc1ccc2c(c1OC)C(=O)N1c3ccccc3C(=O)N(c3ccccc3F)C21 (centres undefined) | 49 | 86* | 6 | -87* | 62* | 7 | 45*
C[C@@H](c1ccccc1)N1C[C@H](COCc2ccccc2)Oc2cc(N3CC[C@@H](O)C3)ccc2S1(=O)=O | -8 | x | 8 | x | x | 27 | x
CO[C@@H]1CN(C)C(=O)c2cc(NC(=O)Nc3ccc4c(c3)OCO4)ccc2OC[C@@H](C)N(C)C[C@H]1C | x | x | x | x | x | -13 | x
O=C(Nc1ccc(N2CCN(Cc3ccccc3F)CC2)cc1)c1ccccc1[N+](=O)[O-] | 8 | -13 | 19 | -2 | 11 | 19 | x
COc1ccc(NC(=O)O[C@@H](C)[C@@H]2CN3CCc4c([nH]c5ccc(-c6ccc(OC)cc6)cc45)[C@@H]3C[C@@H]2N(C)C(=O)Nc2ccc(OC)cc2)cc1 | -2 | 14 | -9 | -2 | 10 | -15 | x
CCCCCCCCn1ccc(=N)cc1 | -6 | 2 | 0 | 7 | 9 | 10 | x
CC(C)(C)OC(=O)[C@H](Cc1ccccc1)NC(=O)c1[nH]cnc1C(=O)Nc1ccc(Cl)cc1 | -11 | 16 | -3 | -2 | 85* | -1 | 29
COc1cc(OC)c(OC)cc1CCC(C)NCCC(c1ccccc1)c1ccccc1 (centres undefined) | 0 | 5 | -20 | -11 | 97* | 4 | 88*
CCCCCCOc1ccc(/C(C)=N/NC2=NCCN2)cc1 | -73 | 18 | -73 | -19 | 108* | -2 | 98*
COCCCNC(=O)c1c(N)n(/N=C/c2cccnc2)c2nc3ccccc3nc12 | 26 | -31 | -11 | -4 | 47 | 1 | x
CCc1ccc(/C=C2/SC(=S)N(CCCC(=O)Nc3cccc(C(=O)O)c3)C2=O)cc1 | -18 | 24 | -8 | -18 | -28 | 23 | x
O=C(N/N=C/c1c(O)ccc2ccccc12)c1ccc(CO)nc1 | -16 | -10 | -3 | -4 | 55* | 22 | 70*
Cc1ccc(-c2cc3c(N=O)c4ccccc4c-3n[nH]2)cc1 | 103* | -22 | 88* | -81* | 59* | 68* | 69*
COc1ccc(CN2CCN(C(=O)c3cc(-c4cccnc4)nc4ccc(Cl)cc34)CC2)c(OC)c1OC | 26 | 2 | 12 | -22 | 94* | 12 | 56*
NC(=O)CC(NC(=O)Cc1cccc2ccccc12)c1ccc(NCCOc2ccccc2)c([N+](=O)[O-])c1 (centres undefined) | -25 | -15 | 12 | -19 | 54* | 11 | 27
CCOc1ccc(CCNC(=O)COC(=O)c2c(C)nn(-c3ccccc3)c2C)cc1OCC | -10 | 9 | -32 | -23 | 13 | 18 | x
SMILES | TWEAK-Fn14 inh | CF NFkB block | TROY signal inh | KKLEB tox | Peg3 prom inh-1 | HIF-2a inh | Peg3 prom inh-2
COc1ccc(S(=O)(=O)N2c3ccccc3OCC2c2ccccc2)cc1 (centres undefined) | 79* | 12 | 41 | -13 | 50* | 29 | 46*
CCNC(=O)C1CCCN(C(=O)c2ccc(C#N)cc2)CC1 (centres undefined) | -1 | 14 | 4 | 11 | -17 | 2 | x
COc1ccc(NC(=O)Nc2nc(C(N)C3CCCCC3)cs2)cc1 (centres undefined) | -22 | 10 | 11 | -8 | 54* | -2 | 71*
COc1ccc(C(=O)Nc2cnccn2)cc1[N+](=O)[O-] | 6 | -21 | -2 | 17 | -10 | -10 | x
CC(=O)NC12CC3CC(C1)CC(C(=O)OCC(=O)NC(=O)c1cccn1C)(C3)C2 | -12 | -1 | -28 | 1 | -20 | -43 | x
O=C(O)C(Cc1cccs1)c1cccs1 (centres undefined) | -10 | 20 | -10 | 7 | 19 | 3 | x
COc1ccc(CN2CC(C(=O)N3CC(C)CC(C)C3)CC2=O)cc1 (centres undefined) | -9 | 20 | -9 | 0 | 4 | 3 | x
Nc1nc(Cl)nc(N(c2ccccc2)c2ccccc2)n1 | -14 | 0 | -25 | -9 | 12 | 15 | x
Cc1nn(CC(=O)N(C)Cc2ccccc2)c(=O)c2cccn12 | 0 | -14 | 14 | 10 | -23 | -16 | x
O=C(Nc1nnc([C@@H]2C[C@H](O)[C@@H](CO)O2)s1)c1c(F)cccc1F | 8 | -18 | 7 | -18 | 5 | 7 | x
CCN(C(=O)CSc1nc2n[nH]c(C)c2c(=N)n1-c1ccc(Cl)c(C)c1)c1cccc(C)c1 | 28 | 27 | 43 | 6 | 72* | 18 | 49*
COc1ccccc1CNC(=O)c1c(N)n(CCCN2CCOCC2)c2nc3ccccc3nc12 | 25 | -6 | -13 | -2 | 60* | -51 | 85*
CCc1ccc2oc(-c3cc(N)ccc3O)nc2c1 | 40 | -22 | 45 | -18 | 19 | 22 | x
